# Experimental data as given in the supplement of paper PMC6555819.
# Tested on: THRa:RXRa (NR concentration 90 nM, RXRa partner concentration 90 nM)
# Test: PBM binding z-score (relative to random genomic background probes); higher = stronger binding; sequences stand for … in GC…GCGATTGACAGCGTAGAATGAAGG
# Outline: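 Regression normalization was applied to scanned fluorescence from custom Agilent 4×180K protein-binding microarrays. Before scanning, arrays were incubated 1 h with ligand-free nuclear receptor dimers, and binding was detected with antibodies against each partner (one per run). Binding z-scores use the random background probes as reference.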
row,Sequence,PBM binding z-score
1,TATACAGGGTCAAAGGCCAGGGTACGAATGTCGA,3.73
2,TCTAGGAGGCCAGAGGGTCACTCAAGAGGTACGG,1.7
3,TCATATAGGTATACAGGTGAAAGTCCGTAAGTTA,0.729
4,TTACCTAGGTGAGCTGAGGTCGTTGATCCAACTC,4.18
5,CGTCCAAGGTCAGCAGGGCAGTGAAAGCGACGTG,3.61
6,ACTATTAGTTGAGACGAGGGGAACCGATAGGTTG,1.13
7,ATCTCTTGGTAAAGTTCAGTGAAAGATCGATAGA,0.889
8,CCTAGCAGGCCAGGGTCACTCATGCATTTCGCTT,2.79
9,ATCGAAAGGCCGAGGTGAGTATAGAGAAAGGGAA,0.936
10,TCATATAGGAAAACAGGTGAAAGTCCGTAAGTTA,0.338
11,TAATATAGGTAAAGGTGAAAGTCGAACGATATGA,1.45
12,CCTATTAGTTGACCATAAGGGCAACCGAAGCTCG,2.02
13,CGTACTAGGTCAAGGACAGTGAATCTCCGCACGC,3.22
14,GCTATTAGTTGAAAGGGCAGCCGAATGATTCTCG,-0.12
15,GCTAGCAGGCCAATTGGGTCACTCAATGACGGGC,1.66
16,CAGCCTATGTCAGGGCCAGTATAGGAGGAACGTT,-0.329
17,TGAATGAGGATATAAGATCAGGGAACGTTGCAAA,0.534
18,ACTAGCTGGCCAAGTTTGGGTCACTCAAACAAAG,1.82
19,TCATATAGGTAAACAGGTGAAAGACCGTAAGTTA,0.539
20,CGAACGAGGGCATGAATTGATAGCAAATGCCGAT,0.857
21,AGAACGAGGGCAATGAGTTGATAGAACGGGTGGC,0.969
22,AGTCAAAGTTCATCTAGGTAACGTAAGATATGCT,3.05
